Data: PubChem BioAssay (NCATS)
Results filed as inconclusive are left out. Entries that show only a call come without a potency. Calls of active or inactive are those of the source. Calls come from the whole dose curve; as a rule, active = well fitted curve in the direction sought with a large enough effect; inconclusive = small, poorly fitted or top-dose-only effect, or another doubt; inactive = no such curve, though single readings can be large; an effect the other way counts as inactive or inconclusive.

Columns and labels:
[1] = target: Aldehyde dehydrogenase, mitochondrial (Homo sapiens) (UniProt P05091); experiment: qHTS for Inhibitors of the Aldehyde Dehydrogenase Family (ALDH2) Primary screen (AID 2061308); note: nearly all actives have a fitted effect of over 55% in size
[2] = target: Retinaldehyde dehydrogenase 3 (Homo sapiens) (UniProt P47895); experiment: qHTS for Inhibitors of the Aldehyde Dehydrogenase Family (ALDH1A3) Primary screen (AID 2061315)

SMILES | Potency [1] | Potency [2]
O=C(NCc1ccccc1)n1cc(P(=S)(c2ccccc2)c2ccccc2)c2ccccc21 | inactive | inactive
Cc1ccc(NC(=O)CSc2nnc(-c3cccc([S+](=O)([O-])N4CCCC4)c3)n2-c2ccccc2)cc1 | inactive | inactive
Cc1ccc(OCCn2c(CCNC(=O)Cc3ccccc3)nc3ccccc32)cc1 | inactive | inactive
O=C1Nc2ccccc2C1Cc1cc(Cl)c(O)c(Cl)c1 (configuration not stated) | inactive | inactive
Cc1cc(N[S+](=O)([O-])c2ccc(NC(=O)Cc3ccc(F)c(F)c3)cc2)no1 | inactive | inactive
C=C(C(=O)OC[C@H]1O[C@@H](OC(=O)/C=C/c2ccccc2)[C@H](O)[C@@H](O)[C@@H]1O)C(O)CO (some centres not stated) | inactive | inactive
Cc1cc(C)nc(NC(=S)N2CCN(c3nccc4ccccc34)CC2)c1 | inactive | inactive
NC(=O)c1ccccc1C[C@H](C(=O)O)N1C(=O)c2ccc(C(=O)O)cc2C1=O | inactive | inactive
O=S(=O)(c1ccc2c(c1)OCCO2)N1CCN(S(=O)(=O)c2cc(F)c(Br)cc2F)CC1 | inactive | inactive
Cc1ccc(C[C@H](C(=O)O)N2C(=O)c3ccc(C(=O)O)cc3C2=O)cc1 | inactive | inactive
CCCn1c(-c2ccc(F)cc2)nc2c(NCCCCN(C)C)nc(C)nc21 | inactive | inactive
Cc1c(P(=S)(c2ccccc2)c2ccccc2)c2ccccc2n1Cc1ccccc1 | inactive | inactive
CN(C)c1cccc(-c2nc(N3CCC(C(N)=O)CC3)ncc2F)c1 | inactive | inactive
O=C(OCC#CCSc1nnc(-c2ccc(F)cc2)o1)c1ccc(F)cc1 | inactive | inactive
COc1cccc(C2=Nn3c(nnc3-c3ccc(OC)cc3OC)SC2)c1 | inactive | inactive
Cc1cc2c(s1)c1cnn(Cc3c(F)cccc3Cl)c(=O)c1n2C | inactive | inactive
CSc1ccc(-c2cncc(NC(=O)c3cccs3)c2)cc1 | inactive | inactive
O=C(O)c1ccc2c(c1)C(=O)N([C@H](Cc1ccccc1)C(=O)O)C2=O | inactive | inactive
CN(Cc1ccccc1)C(=O)C1CCN(Cc2cccc3ccccc23)CC1 | inactive | inactive
COc1cc(F)c(F)c(Nc2ccc(I)cc2F)c1NS(=O)(=O)C1(CC(O)CO)CC1 (configuration not stated) | inactive | inactive
CC(=O)Nc1sc2c(c1-c1ccc(F)cc1)CCNC2 | inactive | inactive
CCOC(=O)c1nnc(N[S+](=O)([O-])c2ccc(NC(=O)Cc3ccc(Cl)c(Cl)c3)cc2)s1 | inactive | inactive
O=C1CCc2cc(S(=O)(=O)Nc3ccc(Cl)c(Cl)c3)ccc2N1 | inactive | inactive
CCCCNc1nc(C)nc2c1nc(-c1ccccc1)n2CC1CCCN1CC (configuration not stated) | inactive | inactive
Cc1cc(C)n2ncc(C(=O)Nc3ccc(S(C)(=O)=O)cc3)c2n1 | inactive | inactive
O=C(Nc1ncc(-c2ccccc2)s1)c1ccc(-c2cccc([N+](=O)[O-])c2)o1 | inactive | inactive
